The record followed here is PMC5540273 (PLoS ONE, 2017).

Molecules are shown by their SMILES.
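Note: KINOMEscan kinase panel screen.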

The experiment relates to PRKCD. To be noted: concentration: 1 μM, replicates: in singlicate; n = 1.
For the molecule `CSc1ccc(-c2cc3ncnc(SCC(=O)O)c3s2)cc1`, the “%Inh” value stood at 17%.
The figure for `CCc1nc(-c2cccc(C)c2)c(-c2ccnc(NCc3ccccc3)c2)s1` is 16%.
The figure for `COCCNC(=O)c1ccc(-c2cc(C(=O)NC3CC3)cc(F)c2C)cc1` [GW868318] is 15%; for `COc1ccc(COc2cc(-n3cnc4ccccc43)sc2C(N)=O)cc1` [GSK1024304] it is 4%; for `COc1cc2ncn(-c3cc(OCc4sccc4Cl)c(C(N)=O)s3)c2cc1OC` [GSK448459] it is 0%.
The figure for `O=C(NCCNc1ccnc(Nc2ccc(F)cc2)n1)c1cc2ccccc2s1` [GSK1379874] is 0%; for `Cc1cccc(-c2nc(Nc3ccc4ncsc4c3)c3ccccc3n2)n1` [GW867588] it is 7%.
As to `c1ccc(-c2n[nH]cc2-c2ccnc3ccccc23)nc1` [GW271431], the “%Inh” value is given as 4%.
The figure for `O=C(NCCNc1ccnc(Nc2ccc(F)cc2)n1)Nc1ccccc1F` [GSK1379880] is 0%; for `Cc1nnc(-c2ccc3occ(-c4ccc(C(C)O)cc4)c3c2)o1` (stereo not drawn) it is 11%; for `NS(=O)(=O)c1cccc(-c2ccc3nccc(-c4cccc(S(N)(=O)=O)c4)c3c2)c1` [GW867253] it is 23%.
The figure for `CCCCCc1nc2c(N)ncnc2n1CCCCC` [SKF-97255] is 18%; for `Cl.Oc1cccc(Nc2ccnc3cc(-c4ccncc4)ccc23)c1` [GW494601] it is 0%.
Under `Fc1ccc(-c2ncn(CCCN3CCOCC3)c2-c2cccnc2)cc1` [SB-211743] stands 6%.
For `Cc1ccc(C(=O)NCC(N)=O)cc1-n1c(C)cc(OCc2ccc(F)cc2F)c(Br)c1=O`, the “%Inh” value is recorded as 33%.
The figure for `NS(=O)(=O)CCc1cccc(Nc2nccc(-c3c(-c4cccc(NC(=O)c5c(F)cccc5F)c4)nn4ccccc34)n2)c1` [GSK336735] is 40%; for `COC(=O)Nc1nc2cc(Oc3ccc(NC(=O)Nc4cc(F)ccc4F)cc3)ccc2[nH]1.Cl` [GW701424] it is 0%; for `Cc1cn2c(=O)cc(N3CCOCC3)nc2n1Cc1cccc(Cl)c1Cl` [GSK2334006] it is 0%.
Take `N#Cc1c(N2CCOCC2)sc(-c2ccn[nH]2)c1-c1ccc(Cl)cc1`: the “%Inh” value is recorded as 0%.
The figure for `Cc1cccc(Cn2ccn3c(=O)cc(N4CCOCC4)nc23)c1` [GSK2297542] is 9%.
Under `COc1ccc(CNC(=O)NC2CCN(c3ccnc(Nc4ccc(OC)cc4)n3)C2)cc1` (stereo not drawn) [GSK1379727] stands 0%; under `c1ccc(-c2cc(-c3c[nH]nc3-c3ccccn3)ccn2)cc1` [GW576604], 0%.
Under `COc1cc2c(cc1OCCN1CCN(C)CC1)ncc1c3ccc(C#N)cc3[nH]c21` stands 1%; under `COc1ccc(Nc2nccc(N3CCC(NC(=O)Nc4cccc(C(C)=O)c4)C3)n2)cc1` (stereo not drawn) [GSK1379731], 0%.
On to `Cc1ccc(NC(=O)c2ccnc(N3CCN(C)CC3)c2)cc1-c1ccc(C(=O)NCC2CC2)cc1` [GW775604], for which the “%Inh” value came out at 0%.
The figure for `Cc1c(Cn2c(C)nn3c(=O)cc(N4CCOC(C)C4)nc23)cccc1C(F)(F)F` (stereo not drawn) [GSK2344444] is 0%.
Under `O=C(NCCCN1CCOCC1)c1cccc(Nc2nccc(Nc3ccc(Oc4ccccc4)cc3)n2)c1` [GW663929] stands 0%; under `Nc1nc(-c2ccc3c(N)n[nH]c3c2)cc(N2CCCC2)n1` [GSK2227430], 0%; under `Nc1nccc(-c2c(-c3ccc(F)cc3)ncn2C2CCN(CC(F)(F)F)CC2)n1` [SB-236560], 0%.
Under `COc1ccc(S(=O)(=O)NC2CCN(c3cc(C)nc(Nc4cccc(C#N)c4)n3)CC2)cc1.O=C(O)C(F)(F)F` [GSK1653539] stands 0%; under `CN(C1=C(c2ccccc2)C(=O)NC1=O)c1ccccc1` [SB-334860], 0%.
`CN1c2ccc(CNc3ccc(F)cc3)cc2-c2c(cnn2C)S1(=O)=O`: the “%Inh” value came out at 0%.
The figure for `COc1cc(Nc2nccc(N3CCC(NC(=O)c4cccc(NC(C)=O)c4)C3)n2)cc(OC)c1OC` (stereo not drawn) [GSK1379754] is 8%.
